The results in this text go back to PubChem BioAssay (NCATS).

Inconclusive results are not listed. Values without a mark were called inactive. Calls of active or inactive are those of the source. The call rests on the fitted dose curve; in most records, active means well fitted curve in the direction sought with a large enough effect; inconclusive means small, poorly fitted or top-dose-only effect, or another doubt; inactive means no such curve, though single readings can be large; an effect the other way counts as inactive or inconclusive.

A short description of assay [1]: qHTS of pediatric cancer cell lines to identify multiple opportunities for drug repurposing: Primary screen for TC32 cells (AID 1347089). Further: nearly all actives have a fitted effect of over 60% in size. Further: potency means the concentration at half of the fitted maximal effect. The procedure, abridged:
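In the primary qHTS, MIPE compounds were tested at 11 concentrations (0.78 nM to 46 µM) and NPC compounds at 8 (0.59 nM to 46 µM) on TC32 cells for 48 h. CellTiter-Glo luminescence gave viability.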
Background: Quantitative high-throughput screening tests each substance at several concentrations.

A short description of assay [2]: qHTS of pediatric cancer cell lines to identify multiple opportunities for drug repurposing: Primary screen for SJ-GBM2 cells (AID 1347091). Further: potency means the concentration at half of the fitted maximal effect. A digest of the protocol: (§1)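 Eight- or eleven-point concentration series, 48 h treatment at 37 degrees C in growth media; readout CellTiter-Glo luminescence. Potency and efficacy were taken from the concentration-response curves.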

The nature of assay [3]: qHTS of pediatric cancer cell lines to identify multiple opportunities for drug repurposing: Primary screen for A673 cells (AID 1347092). Further: nearly all actives have a fitted effect of over 45% in size. Further: potency means the concentration at half of the fitted maximal effect. The procedure, abridged: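 48 h compound exposure, A673, 500-1,000 cells/well, 37 degrees C/5% CO2. MIPE: 11-point, 0.78 nM-46 µM; NPC: 8-point, 0.59 nM-46 µM (final). Readout CellTiter-Glo luminescence after 15 min RT.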
A short description of assay [4]: qHTS of pediatric cancer cell lines to identify multiple opportunities for drug repurposing: Primary screen for SK-N-MC cells (AID 1347093). Further: potency means the concentration at half of the fitted maximal effect. The procedure, abridged: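 Metabolically active cells were quantified by ATP-dependent luminescence (CellTiter-Glo, 15 min at room temperature) following 48 h treatment. Cells had been plated at 500-1,000 per well and settled for 5 h beforehand.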

A short description of assay [5]: qHTS of pediatric cancer cell lines to identify multiple opportunities for drug repurposing: Primary screen for NB-EBc1 cells (AID 1347095). Further: potency means the concentration at half of the fitted maximal effect. A digest of the protocol: (§2)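 Readout: CellTiter-Glo luminescence, 48 h treatment. Controls DMSO (neutral) and bortezomib 2.3 µM final (positive). Potency and efficacy taken from primary-screen concentration-response curves.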

A short description of assay [6]: qHTS of pediatric cancer cell lines to identify multiple opportunities for drug repurposing: Primary screen for U-2 OS cells (AID 1347096). Further: nearly all actives have a fitted effect of over 50% in size. Further: potency means the concentration at half of the fitted maximal effect. The procedure, abridged:
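Cells (500-1,000/well) in growth media were settled 5 h at 37 degrees C, then given compounds for 48 h. Viability was read as CellTiter-Glo luminescence. Primary runs used MIPE at 11 points (0.78 nM-46 µM) and NPC at 8 points (0.59 nM-46 µM); follow-ups used 11 points.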

The nature of assay [7]: qHTS of pediatric cancer cell lines to identify multiple opportunities for drug repurposing: Primary screen for BT-37 cells (AID 1347094). Further: potency means the concentration at half of the fitted maximal effect. The procedure, abridged: as §2
Assay [8] is described as follows: qHTS of pediatric cancer cell lines to identify multiple opportunities for drug repurposing: Primary screen for DAOY cells (AID 1347090). Further: series mostly up to about 46 µM; nearly all actives have a fitted effect of over 55% in size. The procedure, abridged: as §1

In the case of `CC1(C)CC(=O)c2c(C(F)(F)F)nn(-c3ccc(C(N)=O)c(NC4CCC(O)CC4)c3)c2C1` (stereo unspecified), the Potency in assay [1] was 0.208 µM (active); in assay [2], 0.264 µM (active); in assay [3] it was 0.118 µM (active); in assay [4], 0.0743 µM (active); in assay [5], 0.148 µM (active). The Potency result in assay [6] was “inactive”.
In the case of `CC(C)CN(C[C@H](O)[C@H](Cc1ccccc1)NC(=O)O[C@H]1CCOC1)S(=O)(=O)c1ccc(N)cc1`, the Potency result in assay [1], in assay [2] and in assay [6] was “inactive” throughout. Besides, in assay [3], the Potency was 11.8 µM (active).
Turning to `O=C(Nc1ncc(SCCN2CCCC2)s1)[C@]1(c2ccc(S(=O)(=O)C3CC3)cc2)C[C@@H]1C1CCCCC1`, the Potency entry in assay [1] was “inactive”. Besides, the Potency in assay [2] is 23.5 µM (active); in assay [3], 18.7 µM (active); in assay [7], 30.6 µM (active); in assay [5] it was 26.4 µM (active); in assay [6] it was 23.5 µM (active).
`COc1ccc(CCC(=O)Nc2nc3ccc(Cl)cc3s2)cc1OC`: the Potency result in assay [1], in assay [2], in assay [5] and in assay [6] was “inactive” each time. Besides, the Potency in assay [3] is 18.7 µM (active).
As to `OC1CCC(Nc2ncc3nc(Nc4c(F)cc(F)cc4F)n([C@@H]4CCOC4)c3n2)CC1` (stereo partly specified), the Potency result in assay [1] is “inactive”. For the same compound, the Potency was 9.35 µM (active) in assay [2], 9.35 µM (active) in assay [3] and 5.26 µM (active) in assay [5].
Consider `COc1ccc(-c2cc(=O)c3c(O)cc(O[C@@H]4O[C@H](CO[C@@H]5O[C@@H](C)[C@H](O)[C@@H](O)[C@@H]5O)[C@@H](O)[C@H](O)[C@@H]4O)cc3o2)cc1O`, for which the Potency result in assay [1], in assay [2], in assay [7], in assay [5] and in assay [6] was “inactive” in each case. In assay [3], the Potency was 14.8 µM (active).
With `C=C1c2cccc(O)c2C(O)=C2C(=O)[C@@]3(O)C(O)=C(C(N)=O)C(=O)[C@@H](N(C)C)[C@@H]3[C@@H](O)[C@H]12`, the Potency entry in assay [1], in assay [2], in assay [5] and in assay [6] was “inactive” in each case. In addition, in assay [3], the Potency is 23.5 µM (active).
On to `CCCCOCCOc1nc(-c2ccc(C(=O)O)c(F)c2)sc1C`, for which the Potency entry in assay [1], in assay [2], in assay [3], in assay [7], in assay [5] and in assay [6] was “inactive” each time.
Consider `CNc1nc(Nc2ccc(C(=O)N3CCOCC3)cc2OC)ncc1Cl`, for which the Potency entry in assay [1], in assay [2], in assay [3], in assay [7], in assay [5] and in assay [6] was “inactive” throughout.
In the case of `COc1ccc2ccc(=O)oc2c1CC=C(C)C`, the Potency result in assay [1] and in assay [2] was “inactive” in each case. Moreover, in assay [4], the Potency is 9.35 µM (active).
Turning to `COc1ccc(-c2cc3nccn3c(Nc3ncccc3C(N)=O)n2)cc1OC`, the Potency result in assay [1] was “inactive”. The Potency in assay [2] was 1.18 µM (active); in assay [3] it was 1.48 µM (active); in assay [4], 1.66 µM (active); in assay [5] it was 2.64 µM (active).
For the compound `CC(C)(C)c1[nH]cnc1C=c1[nH]c(=O)c(=Cc2ccccc2)[nH]c1=O`, the Potency is 0.0068 µM (active) in assay [1]; 0.001 µM (active) in assay [2]; 0.001 µM (active) in assay [3]; 0.001 µM (active) in assay [4]; 0.001 µM (active) in assay [5]; 42.9 µM (active) in assay [6].
For `CCN1CCN(c2ccc(Nc3cc(N(C)C(=O)Nc4c(Cl)c(OC)cc(OC)c4Cl)ncn3)cc2)CC1`, the Potency entry in assay [1], in assay [3], in assay [7] and in assay [6] was “inactive” in each case. Besides, the Potency in assay [2] is 18.7 µM (active); in assay [5], 20.9 µM (active).
Regarding `CCCCCCCCCCCCCCCC(=O)O[C@H]1[C@@H](O)[C@@H](O)[C@@H]([C@H](NC(=O)[C@@H]2C[C@@H](CCC)CN2C)[C@H](C)Cl)O[C@@H]1SC`, the Potency entry in assay [1], in assay [2], in assay [7], in assay [5] and in assay [6] was “inactive” throughout. In assay [4], the Potency was 18.7 µM (active).
Regarding `CN1CCC[C@H]1CCO[C@](C)(c1ccccc1)c1ccc(Cl)cc1`, the Potency entry in assay [1], in assay [2], in assay [7], in assay [5] and in assay [6] was “inactive” each time. Moreover, the Potency in assay [4] is 20.9 µM (active).
On to `CS(=O)(=O)c1ccc(C2=C(c3ccccc3)C(=O)OC2)cc1`, for which the Potency result in assay [1], in assay [2], in assay [3], in assay [7], in assay [5] and in assay [6] was “inactive” in each case.
As for `CCC(C)SSc1ncc[nH]1` (stereo unspecified), the Potency entry in assay [1] and in assay [6] was “inactive” throughout. The Potency in assay [2] was 20.9 µM (active); in assay [3] it was 18.7 µM (active); in assay [4], 3.72 µM (active); in assay [5] it was 5.9 µM (active).
Take `COc1c(C)cnc(Cn2cnc3c(Cl)nc(N)nc32)c1C`: the Potency in assay [1] was 1.17 µM (active); in assay [2], 0.296 µM (active); in assay [3], 0.235 µM (active); in assay [4], 0.132 µM (active); in assay [5], 0.118 µM (active).
Take `CCCCCOC(=O)Nc1nc(=O)n([C@@H]2O[C@H](C)[C@@H](O)C2O)cc1F` (stereo partly specified): the Potency entry in assay [1], in assay [2], in assay [3], in assay [7], in assay [5] and in assay [6] was “inactive” each time.
As to `NCC1CCC(C(=O)O)CC1` (stereo unspecified), the Potency result in assay [8], in assay [2], in assay [3], in assay [4], in assay [7] and in assay [5] was “inactive” throughout. Moreover, in assay [6], the Potency result is “inactive”.
Consider `Oc1cc(O)cc(C=Cc2ccc(O)c(O)c2)c1`, for which the Potency result in assay [8], in assay [2] and in assay [6] was “inactive” throughout. The Potency in assay [3] was 18.7 µM (active); in assay [4] it was 5.26 µM (active); in assay [5], 4.18 µM (active).
